Source: PubChem (several laboratories)
Rows were chosen to be rich in hits. Some 1.8% of all compounds tested hit in one or more screens of this group.
GRK2 aptamer HTS: compounds blocking aptamer binding on GRK2 – biochemical, human GRK2, bead flow cytometry, HTS, primary screen | Beta-adrenergic receptor kinase 1 (Homo sapiens), P25098 | FAM-aptamer displacement from GRK2 | inhibition of aptamer binding, % at 10 µM | 330,000 compounds, 0.59% hits | AID 488847, 2010;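 active = inhibition of aptamer binding above 40%, roughly 3 SD of noise, on plates passing a quality check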;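 note: median bead fluorescence of bound FAM aptamer so fluorescent compounds give negative values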
HDAC3 inh: HDAC3 deacetylase inhibitors, primary screen, biochemical, fluorescence, cell-free homogeneous; Histone deacetylase 3 (Homo sapiens), O15379; recombinant HDAC3, fluorogenic peptide/trypsin coupled; inhibition, % at 8.3 µM; 320,000 compounds, 0.15% hits; AID 2718, 2010; in the data active = inhibition above about 26%, passing the limit was not always enough
Neddylation inh: inhibitors of cullin neddylation, primary screen, biochemical, TR-FRET, uHTS, NAE and Ubc12 | NEDD8-conjugating enzyme Ubc12 (Homo sapiens) + NEDD8-activating enzyme E1 regulatory … | inhibition, % at 25 µM | 360,000 compounds, 0.58% hits | AID 651699, 2012; in the data active = inhibition above about 36%
Target sequence (P61081 whole entry, looked up): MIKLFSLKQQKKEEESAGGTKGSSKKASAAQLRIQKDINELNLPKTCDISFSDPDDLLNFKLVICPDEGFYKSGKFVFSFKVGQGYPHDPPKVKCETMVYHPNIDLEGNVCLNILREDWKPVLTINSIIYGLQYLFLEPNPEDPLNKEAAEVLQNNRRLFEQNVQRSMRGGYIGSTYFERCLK
Target sequence (Q13564 whole entry, looked up): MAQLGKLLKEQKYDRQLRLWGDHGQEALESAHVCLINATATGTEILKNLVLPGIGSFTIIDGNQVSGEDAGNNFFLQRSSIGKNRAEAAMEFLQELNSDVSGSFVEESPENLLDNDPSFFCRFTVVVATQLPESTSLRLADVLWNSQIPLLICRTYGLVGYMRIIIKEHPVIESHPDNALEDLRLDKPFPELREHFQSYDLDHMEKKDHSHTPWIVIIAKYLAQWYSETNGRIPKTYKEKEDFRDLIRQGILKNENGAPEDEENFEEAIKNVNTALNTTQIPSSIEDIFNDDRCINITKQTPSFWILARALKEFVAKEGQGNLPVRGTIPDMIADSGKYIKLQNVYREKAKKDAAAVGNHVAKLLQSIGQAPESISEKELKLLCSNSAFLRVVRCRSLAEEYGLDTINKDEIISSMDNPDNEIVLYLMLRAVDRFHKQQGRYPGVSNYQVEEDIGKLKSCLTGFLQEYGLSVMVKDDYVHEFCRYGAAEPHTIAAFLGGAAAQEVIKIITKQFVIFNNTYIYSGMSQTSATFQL
Cardio protect: cardioprotection against H2O2-induced cell death, primary screen, uHTS, H9c2 cells, ATPLite luminescence; H9c2 cardiomyocytes, H2O2 injury protection, 2 h; protection from H2O2 cell death, % at 20 µM; 360,000 compounds, 0.63% hits; AID 588492, 2011;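 active = compounds giving at least 50% protection of heart cells from peroxide-induced death in the single-dose screen, raw or plate-pattern-corrected value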;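 note: 0% = DMSO wells with peroxide and 100% = DMSO wells without peroxide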
GRK2 inh confirm: GRK2 aptamer-displacing inhibitors, retest, confirmation, biochemical, cherry pick 1, bead flow cytometry; shares compounds with GRK2 aptamer HTS; bead-bound GRK2, FAM-aptamer displacement; aptamer displacement, % at 10 µM; 2,000 compounds, 4% hits; AID 504451, 2011;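 active = aptamer displacement above 40%, near three times the noise of non-fluorescent compounds, on plates passing quality checks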;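 note: negative values mostly reflect intrinsic compound fluorescence rather than true enhancement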
Aptamer quench: fluorescent aptamer quenching in GRK2 counter-screen dose response | shares compounds with GRK2 aptamer HTS | Fluorescent RNA aptamer beads, flow cytometry; stronger effect = higher value | fluorescence change (kMESF span), kMESF (test concentration not listed) | 110 tested, under 10 active | AID 504521;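 active = compounds whose bead fluorescence drops by more than 37 kMESF across the dose range, marking them as dye quenchers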
Aptamer quench SP: aptamer fluorescence quenching in GRK2 counter-screen; Carboxyfluorescein RNA aptamer on beads, flow cytometry quenching; stronger effect = lower value; fluorescence response (% of DMSO), % at 10 µM; shares compounds with GRK2 aptamer HTS; AID 504580; 2,000 tested, under 10 active;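 active = compounds that quench the bead-bound fluorescent RNA probe, cutting fluorescence to under half of the solvent control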;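 note: counterscreen run without GRK2 so only probe quenching by compound is measured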
GRK2 confirm 2: GRK2 aptamer-displacing inhibitors, hit retest, confirmation, biochemical, cherry pick 2, bead flow cytometry | shares compounds with GRK2 aptamer HTS | bead-bound GRK2, FAM-aptamer displacement | inhibition of aptamer binding, % at 10 µM | 360 tested, under 10 active | AID 504782, 2011;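 active = inhibition of aptamer binding above 40%, about triple the noise seen with nonglowing compounds, on plates passing quality control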;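 note: negative values mostly come from compounds that fluoresce themselves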
FAM quench SP: quenches fluorescent RNA aptamer, GRK2 hit artifact. shares compounds with GRK2 aptamer HTS. carboxyfluorescein RNA aptamer beads, flow cytometry quenching; stronger effect = lower value. fluorescence response vs DMSO, % at 10 µM. 360 tested, under 10 active;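 active = response vs DMSO under 50%, meaning signal dropped by over half, treated as fluorescence quencher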;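 note: labelled aptamer on streptavidin beads without GRK2 as a quench counter-screen; 100% = bead fluorescence of DMSO wells and lower means quenching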
Active calls of the source: *; i = inactive; / = no result shown.

SMILES	GRK2 aptamer HTS	HDAC3 inh	Neddylation inh	Cardio protect	GRK2 inh confirm	Aptamer quench SP	others
Cc1ccnc(NC(=O)Cn2cc([N+](=O)[O-])cn2)c1	2.0	6.8	-5.8	-6.0	/	/
Cc1ccc(C(=O)Nc2ccc(N3CCN(C)CC3)cc2)c(Cl)c1	49.0*	-0.2	-3.7	12.6	-2.7	92.2
O=C(Nc1ccccn1)Nc1ccccc1[N+](=O)[O-]	13.0	-5.6	-14.1	2.7	0.3	102.9
NC(=O)c1c(NC(=O)Cn2nc(C(=O)O)c3ccccc3c2=O)sc2c1CCC2	4.0	-1.0	-51.9	54.3*	/	/
CC(C)(O)C1CC[C@@](C)([C@@H]2CC[C@]3(C)[C@H]2[C@H](O)CC2[C@@]4(C)CCC(O)C(C)(C)C4C(OC4OC(CO)C(O)C(O)C4O[C@@H]4OCC(O)C(O)C4O)C[C@]23C)O1 (stereo partly specified)	0.0	17.9	-10.0	1.9	-2.0	99.9
O=C1CCCC(=O)N1c1ccc(N2CCOCC2)c([N+](=O)[O-])c1	0.0	4.6	-8.2	-1.1	/	/
CNC(=O)COC(=O)c1ccc(OCC(=O)Nc2ccccc2OC)c(OC)c1	0.0	0.7	2.9	0.8	/	/
Cc1cccc2cc3ccccc3nc12	2.0	-3.7	21.8	3.4	/	/
NNC(=O)c1sc2nc(N3CCOCC3)c3c(c2c1N)CCCC3	0.0	-13.4	/	28.1	/	/
COC(=O)C1CC(=O)N(c2ccc(C)cc2)C1 (stereo unspecified)	94.0*	0.1	1.9	12.1	1.4	98.0
CC(=O)c1ccc(S(=O)(=O)NCC(=O)NC(c2nc3ccccc3[nH]2)C(C)C)cc1 (stereo unspecified)	2.0	-2.9	-1.8	7.9	/	/
NC(=O)c1nsc(C(=O)N(Cc2ccc(F)cc2)C(C(=O)NCC2CCCO2)c2ccc(F)cc2)c1N (stereo unspecified)	3.0	4.2	28.1	0.2	/	/
CC1(C(=O)NS(=O)(=O)c2cccc(Cl)c2)CCN1C(=O)C1(c2ccccc2)CC1 (stereo unspecified)	/	/	5.0	5.7	/	/
Cc1c(NC(=O)Nc2ccccc2[N+](=O)[O-])c(=O)n(-c2ccccc2)n1C	13.0	-4.8	-19.6	6.4	1.2	101.2
COc1ccc(/C=N/NC(=O)c2nc(-c3ccccc3)cc(-c3ccccc3)n2)cc1	3.0	-1.1	/	31.3	/	/
Cc1ccccc1-n1ccnc1SCC(=O)NC1CCCC1	49.0*	2.2	-7.1	-2.4	1.7	99.6
CCC1Sc2ccc(S(=O)(=O)CCC(=O)Nc3c(Cl)cc(OC)cc3OC)cc2NC1=O (stereo unspecified)	3.0	4.9	-4.9	2.2	/	/	GRK2 confirm 2=17.9;FAM quench SP=100.0
COc1cc2c(cc1NC(=O)c1cccc([N+](=O)[O-])c1)oc1ccccc12	92.0*	-1.7	1.7	-28.8	-23.3	104.8
Cc1ccc(C)c(OCC(=O)N(C)CC(=O)Nc2ccc(Cl)c(C(F)(F)F)c2)c1	79.0*	19.4	-2.7	-4.2	0.0	103.3
CC1CCCCN1C(=O)Cn1cc(C(=O)c2ccco2)c2ccccc21 (stereo unspecified)	97.0*	-5.9	-13.5	-2.7	2.0	97.9
Cc1cc(S(=O)(=O)N2CCCCC2CCNC(=O)C(=O)NCc2cccnc2)ccc1F (stereo unspecified)	100.0*	/	-0.1	-2.1	0.9	104.3
O=C1CN(C(=O)c2ccccc2F)c2ccccc2N1	48.0*	0.3	2.1	5.2	1.3	96.4
O=C(COC(=O)CNC(=O)c1ccc(Cl)cc1)Nc1ccc(Cl)cn1	0.0	0.9	-25.7	2.5	/	/
N#CCCCC1(CCCC#N)OCCO1	/	/	-5.3	4.7	/	/
O=C(NCCCN1CCc2ccccc2C1)C1CCN(S(=O)(=O)N2CCC3(CC2)OCCO3)CC1	0.0	-0.7	9.3	14.6	/	/
SMILES	GRK2 aptamer HTS	HDAC3 inh	Neddylation inh	Cardio protect	GRK2 inh confirm	Aptamer quench SP	others
O=C(N/N=C/C=C/c1ccccc1[N+](=O)[O-])c1cc(-c2cccnc2)nc2ccccc12	6.0	-0.3	-6.7	48.8	/	/
O=C(O)c1cccc2cc(-c3ccccc3)oc(=O)c12	0.0	-24.0	/	0.0	-3.3	93.9
CCC(C)NC(=O)NC(=O)CSc1nnc(-c2ccccc2F)n1C1CC1 (stereo unspecified)	49.0*	1.7	-4.2	-3.2	0.9	105.7
O=c1c(=Nc2ccccc2O)c(=O)c2ccccc12	70.0*	9.4	-17.5	-15.0	2.0	97.9
Cc1ccc(OCC(=O)N2CCN(c3nnc(-c4ccc(C)cc4)c4ccccc34)CC2)cc1	4.0	7.7	-8.6	-14.8	/	/
COCOc1ccc(C=O)c(OCOC)c1	98.0*	5.5	9.5	6.1	-1.4	100.1
O=C(COC(=O)Cc1ccc(-c2ccccc2)cc1)NCc1ccc(F)cc1	8.0	19.7	-8.7	-11.9	-0.8	99.2
CCCC[N+](C)(C)CCC(=O)NC(C)(C)CS(=O)(=O)[O-]	40.0	-4.8	2.5	5.6	27.1	102.7	Aptamer quench=-236
CCOC(=O)c1sc(Nc2ccc(OCC)cc2)nc1C	0.0	-2.7	-180.4	-6.6	/	/
Cc1cc(C)c2cccc(N)c2n1	6.0	-2.5	-14.2	-2.7	/	/
Cc1cccc(NC(=O)c2ccc(Cl)nc2)n1	0.0	2.6	-6.2	6.4	/	/
Cn1c(-c2ccc(N)cc2)nc2ccccc21	0.0	-35.1	/	-12.3	/	/
CCOc1cc(N2CCOCC2)c(OCC)cc1NC(=O)c1cc(S(=O)(=O)N2CCOCC2)ccc1C	8.0	4.2	1.3	7.1	-0.4	97.1
Cn1c2ccc(F)cc2c2ncn(CCN3CCOCC3)c(=O)c21	0.0	-3.4	5.6	0.9	/	/
COc1cccc(CNC2CCCCCCC2)c1OC	2.0	0.8	6.2	-13.0	/	/
CN1CCN(C(=S)SCC(=O)Nc2nc(-c3ccccc3)c(-c3ccccc3)o2)CC1	100.0*	/	5.1	28.7	/	/	GRK2 confirm 2=-3.9;FAM quench SP=98.0
CCN(CC)c1ccc(NC(=O)c2nc3nc(C)cc(C(F)F)n3n2)cc1	48.0*	/	-10.8	3.2	-0.1	93.0
CCOc1cc(N2CCOCC2)c(OCC)cc1NC(=O)c1ccc(F)c(S(=O)(=O)N2CCOCC2)c1	/	/	2.4	0.1	2.1	94.6
CCN(CC)S(=O)(=O)c1ccc(C(=O)OC2CCCCC2CN(C)C)cc1 (stereo unspecified)	70.0*	0.6	-5.8	4.6	-2.6	98.6
